Among the data in PubChem BioAssay AID449762 (Southern Research Specialized Biocontainment Screening …, 2010) are inhibition values, retold here.

The campaign covered roughly 330,000 compounds. About 1,900 (0.58%) were called active. Roughly 4% stayed inconclusive and do not appear here. Not all results are given here. Results with a measured potency or affinity are listed apart. Unmarked numbers belong to inactive results. No stated cut-off is given here; in the data, inconclusive means inhibition above about 70% without an active follow-up result; inactive means below that.

This test in a line: M. tuberculosis growth inhibition, HTS (AID 449762).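 Further: bacterial growth assessed after seven days of incubation.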 The settings on record: M. tuberculosis H37Rv growth inhibition, 7H9 media; at 25 µM; active compounds read high.
Usually inhibition stands for the relative decrease from the control value, in per cent. Turning to `O=C(CN1CCN(S(=O)(=O)c2ccc(F)cc2)CC1)Nc1ccc(Cl)c(C(F)(F)F)c1`, the inhibition is 3.5%. `CC(=O)c1cccc(OCC(=O)N2CCN(CC(=O)Nc3cccc(F)c3)CC2)c1`: the inhibition is -12.4%. As for `CCOc1ccccc1NC(=O)c1sc2nc(C)nc(N3CCOCC3)c2c1C`, the inhibition is 10.4%. On to `COc1ccc(NC(=O)c2sc3nc(C)nc(N4CCOCC4)c3c2C)c(OC)c1`, for which the inhibition was -1.8%. With `CC(C)(C)OC(=O)C[C@H]1C/C=C\C[C@H](CC(=O)N(CCO)Cc2ccccc2)C(=O)N[C@@H](c2ccccc2)COC1=O` the figure was -6.06%; with `COc1ccc(OC)c(NS(=O)(=O)Cc2ccccc2)c1`, -14.1%. With `Cc1cc(=O)oc2c(C)c(OC(C)C(=O)NCC3CCC(C(=O)O)CC3)ccc12` (stereo unspecified) the figure was 1.04%; with `Cn1ncc(Cl)c1C(=O)Nc1nnc(C2CC2)s1`, -2.94%.

Turning to `N#CCCN(C(=O)COC(=O)CCc1nc2ccccc2c(=O)[nH]1)c1ccc(F)cc1`, the inhibition was -3.42%. With `N#CCCN(C(=O)COC(=O)Cc1c[nH]c2ccccc12)c1ccccc1` the figure was 1.58%.

As for `COc1ccc(NC(=O)C2CCN(S(C)(=O)=O)CC2)cc1`, the inhibition was -4.9%. To `O=C(CC1SC(=NCC2CCCO2)NC1=O)Nc1cccc2ccccc12` (stereo unspecified) belongs 6.34%; to `CC(Oc1ccc(Br)cc1)C(=O)NCC(C)(C)N1CCOCC1` (stereo unspecified), 4.22%.

In the case of `COc1cccc(CC(=O)N2CCN(c3ccccc3[N+](=O)[O-])CC2)c1`, the inhibition was 5.35%.

Take `COc1ccc(-c2ccc(-c3noc(C)n3)c(OC)n2)cc1`: the inhibition was 5.33%.

With `CCc1nc(-c2ccc(-c3ccc(OC)cc3)nc2OC)no1`, the inhibition is 68.2%. To `COc1cc(OC)cc(OCC(O)Cn2ccnc2)c1` (stereo unspecified) belongs 7.96%; to `CCC(CC)C(=O)Nc1cc(C(=O)NCCc2ccccc2)ccc1Cl`, 1.26%. To `Cc1ccc(NC(=O)CN2C(=O)NC(Cc3ccccc3)C2=O)c(Br)c1` (stereo unspecified) belongs -0.06%; to `Cc1ccc(SCCC(=O)OC(C(=O)NC(N)=O)C(C)C)cc1` (stereo unspecified), -4.48%.

Regarding `CCn1nc(C(=O)N[C@@H](CCSC)c2nc3ccccc3[nH]2)c2ccccc2c1=O`, the inhibition was 1.2%. Turning to `CCCn1nc(C(=O)Nc2cc(C(=O)OC)ccc2C)c2ccccc2c1=O`, the inhibition was 3.29%. To `Cn1nc(C(=O)Nc2ccccc2N2CCCC2)c2ccccc2c1=O` belongs 54.7%. To `CCCn1nc(C(=O)NNC(=O)c2ccc(OC(F)F)cc2)c2ccccc2c1=O` belongs 3.96%; to `CSCC[C@H](NC(=O)c1nn(C)c(=O)c2ccccc12)c1nc2ccccc2[nH]1`, -4.72%; to `CCCCn1nc(C(=O)NCc2ccccc2CN2CCCC2)c2ccccc2c1=O`, -5.37%. To `C/C(=N\NC(=O)CNC(=O)C1COc2ccccc2O1)c1ccc(Cl)cc1` (stereo unspecified) belongs 1.09%. For the molecule `COc1ccc(/C=C/C(=O)OCC(=O)Nc2ccc(Cl)cn2)cc1`, the inhibition is 10.3%.

In the case of `CN1CC[n+]2cnc3ccccc3c21`, the inhibition is -2.8%. In the case of `CC1(C)CC(NC(=O)C2CCN(S(=O)(=O)c3ccccc3C(F)(F)F)CC2)CC(C)(C)N1`, the inhibition was -16.1%. With `COc1ccccc1C(=O)COC(=O)Cn1nc(C)c([N+](=O)[O-])c1C`, the inhibition is -2.3%. To `CCc1cc(=O)oc2c3c(cc(OCC(=O)NCCN4CCOCC4)c12)OC(C)(C)CC3` belongs -4.22%; to `c1ccc(-c2nc(-n3ccnc3)nc(-n3ccnc3)n2)cc1`, 22.2%; to `c1ccc(-n2ccnc2)cc1`, 62.1%.

In the case of `c1ccc(Cn2cc(-c3cccnc3)cn2)cc1`, the inhibition was 7.26%. With `Nc1cc(C(F)(F)F)cc([N+](=O)[O-])c1N` the figure was 18%; with `CCCOP(=O)(O)c1c([N+](=O)[O-])cc(C(F)(F)F)cc1[N+](=O)[O-]` (tested in a mixture with another compound), -2.65%; with `COC(=O)c1ccc(CNC(=O)C2CCC(=O)N(CCCc3ccccc3)C2)cc1` (stereo unspecified), -9.71%. With `O=C(NC1CCCC1)c1ccccc1-c1ccccc1` the figure was 64.1%. With `O=C(NC1CCCCCCC1)c1ccccc1O` the figure was 6.43%; with `CN(Cc1ccccc1)S(=O)(=O)c1cccc2nsnc12`, -5.13%.

As for `COC(=O)[C@@H](NC(=O)O[C@@H]1C(=O)c2cc(Br)ccc2O[C@H]1c1cccc(OC)c1)C(C)C`, the inhibition is 8.75%. With `COc1ccc2c(c1)O[C@@H](c1cccc(C(F)(F)F)c1)[C@H](OC(=O)NCCc1ccc(OC)c(OC)c1)C2=O` the figure was 8.51%; with `Cc1cc(=O)oc2cc(NC(=S)NNC(=O)c3c(Cl)cnn3C)ccc12`, -1.94%; with `CCN(CC)C(=O)c1ccccc1NS(C)(=O)=O`, -4.74%.

Turning to `CCNC(=O)CSc1nnc(-c2cccs2)o1`, the inhibition is 17%. With `C=CCNC(=O)CSc1nnc(-c2cccs2)o1` the figure was 2.45%; with `Clc1ccc(OCCOCCN2CCCCC2)c(Br)c1`, -2.44%; with `CC(C)N1CCN(Cc2cccn2-c2cccnc2)CC1CCO` (stereo unspecified), -3.04%. With `CCOC(=O)C1(CCc2ccccc2)CCN(Cc2ccc(NC(C)=O)cc2)CC1` the figure was -6.26%; with `COc1cc2ncnc(NCc3ccccc3F)c2cc1OC`, 4.17%.

As to `COc1ccc2cc(C(c3nnnn3CCc3ccccc3)N3CCC(O)CC3)c(=O)[nH]c2c1` (stereo unspecified), the inhibition is -12.3%. To `CCc1ccc2[nH]c(=O)c(C(c3nnnn3CCOC)N3CCN(c4ccccc4)CC3)cc2c1` (stereo unspecified) belongs -6.34%; to `COc1cccc(OC)c1C(=O)NC(=S)N1CCCCC1c1cccnc1` (stereo unspecified), -6.76%.

For the molecule `O=C(CCC(=O)c1cccs1)OCC(=O)c1ccc(F)cc1`, the inhibition was 1.25%.

With `Cc1nn(Cc2ccccc2)c(C)c1C(=O)OCC(=O)c1cc(C)n(C2CC2)c1C`, the inhibition is 63.9%. Take `COCCn1c(C)cc(C(=O)COC(=O)c2c(C)nn(Cc3ccccc3)c2C)c1C`: the inhibition was 20.6%.

On to `CSc1ccc(C(=O)C2CCCN(Cc3cccn3-c3cccnc3)C2)cc1` (stereo unspecified), for which the inhibition was 9.15%. With `O=C(c1ccc2c(c1)OCO2)N1CCc2ccccc21` the figure was -5.13%.

As to `Cc1nc(SCC(=O)c2cc3ccccc3oc2=O)c(C#N)c(-c2ccccc2)c1C(=O)Nc1ccccc1`, the inhibition is 17.1%. To `Cc1nc(SCC(=O)c2cc3ccccc3oc2=O)c(C#N)c(-c2cccs2)c1C(=O)Nc1ccccc1` belongs 3.9%; to `Cc1nc(NC(=O)c2ccccc2)sc1-c1csc(Nc2ccc(Cl)cc2Cl)n1`, 6.01%; to `COc1ccccc1Nc1nc(-c2sc(NC(=O)CC(C)C)nc2C)cs1`, 1.91%.

Turning to `Cc1ccc(C(C)C)c(OCC(=O)Nc2ccc(N3CCN(S(C)(=O)=O)CC3)cc2)c1`, the inhibition was -4.74%. With `CCCCCCSc1ccc([C@H]2N[C@@](CC(C)C)(C(=O)OC)[C@H]3C(=O)N(CC)C(=O)[C@@H]23)cc1` the figure was -1.98%. With `COc1cc(NC(=S)NCCc2ccccc2)c(OC)cc1NC(=O)CC(C)C` the figure was -2.92%; with `CN1C(=S)SC(N(O)C(=O)Nc2cccc3ccccc23)C1(C)C` (stereo unspecified), 3.28%. With `CN1C(=S)SC(N(O)C(=O)Nc2ccccc2)C1(C)C` (stereo unspecified) the figure was -1.59%; with `CC1=CSC2=NS(=O)(=O)CCN12`, -1.32%; with `COCCCNC(=O)c1c[nH]c2ccc(S(=O)(=O)N3CCC4(CC3)OCCO4)cc2c1=O`, -4.78%. `COc1ccc(-c2nnn(CC(=O)NC(=O)NC3CCCCC3)n2)cc1OC`: the inhibition is -0.345%. With `O=C(Cn1nnc(-c2cccs2)n1)OC1CCCCC1` the figure was 4.15%. With `O=C(NC(=S)NC1CCS(=O)(=O)C1)c1ccccc1` (stereo unspecified) the figure was -12%; with `Cc1c(C(=O)N2CCC3(CC2)OCCO3)sc2ncnc(N3CCc4ccccc4C3)c12`, -0.89%. With `CC(C)CCn1nnnc1C(c1ccccc1)N1CCN(C)CC1` (stereo unspecified) the figure was 5.26%. For `O=C(CNS(=O)(=O)c1cccs1)N1CCN(c2ccccn2)CC1`, the inhibition was 4.15%. With `CCOC(=O)N1CCN(C(=O)C2CCN(c3nnc(-n4cccc4)s3)CC2)CC1` the figure was -4.54%; with `O=C(C1CCN(c2nnc(-n3cccc3)s2)CC1)N1CCOCC1`, -4.62%.

Turning to `CC1=NN(C(N)=S)C(=O)C1N=Nc1ccc(S(N)(=O)=O)cc1` (stereo unspecified), the inhibition was 0.37%. To `CC1=NN(C(N)=S)C(=O)C1N=Nc1ccc(Br)cc1` (stereo unspecified) belongs 58.6%; to `Cc1ccc(S(=O)(=O)Nc2ccc3ccccc3n2)cc1`, 0.36%. For `COc1ccccc1-c1cc2nc(C)c(CCC(=O)NC(C)CCc3ccco3)c(C)n2n1` (stereo unspecified), the inhibition is 2.39%. Regarding `Cc1nc2cc(-c3cccc(F)c3)nn2c(C)c1CCC(=O)NC(C)CCc1ccco1` (stereo unspecified), the inhibition is -9.87%. Turning to `O=c1cc(O)nc(SCc2ccc(Cl)cc2)[nH]1`, the inhibition is -0.2%. In the case of `COc1cc(-c2nnc(CSc3nnc(N)s3)o2)cc(OC)c1OC`, the inhibition is -0.69%.

With `Cc1nc(-n2nnc3ccccc32)c2c3c(sc2n1)CCCC3`, the inhibition was 4.15%.

`CCCc1cc(=O)n2[nH]c(C)c(-c3ccc(OC)cc3)c2n1`: the inhibition is 35.8%. With `Cc1cc(=O)n2[nH]c(C)c(-c3ccc(Cl)cc3)c2n1` the figure was -1.1%; with `Cc1cc(NC(=O)Cn2nnc(-c3ccccc3NC(=O)c3ccccc3F)n2)no1`, -4.78%; with `CCOC(=O)c1cnc(Nc2nc3ccccc3o2)nc1CSc1ncccn1`, 0.71%. To `CCCc1nc(Nc2nc3ccccc3o2)nc(C)c1C(=O)OCC` belongs -21.6%.
